Outcome and Potency data for 30 compounds are collected here from PubChem BioAssay (Tox21).

Results filed as inconclusive are left out. The source made the active and inactive calls. Unless noted, the call rests on the fitted dose curve; in most records, active means well fitted curve in the direction sought with a large enough effect in the repeat runs; inconclusive means weak or mixed curves; inactive means no such curve, though single readings can be large; an effect the other way counts as inactive or inconclusive.

Assay [1] is described as follows: qHTS assay to identify small molecule antagonists of the glucocorticoid receptor (GR) signaling pathway - cell viability counter screen (AID 720693). Further: nearly all actives have a fitted effect of over 55% in size.
The nature of assay [2]: qHTS assay for identifying genotoxic compounds that show differential cytotoxicity against isogenic chicken DT40 cell lines with known DNA damage response pathways - wild type cell line (AID 743012). Further: nearly all actives have a fitted effect of over 60% in size. Further: potency means the concentration at half of the fitted maximal effect. The procedure, abridged:
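Endpoint: CellTiter-Glo luminescence, 30 min RT. Cells: wild type DT40, 300/well. Exposure: compounds in DMSO, 40 h, 37 C/5% CO2, after ~0.5 h pre-incubation.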

Assay [3] is described as follows: qHTS assay for identifying genotoxic compounds that show differential cytotoxicity against isogenic chicken DT40 cell lines with known DNA damage response pathways - Rev3 mutant cell line (AID 743014; further: nearly all actives have a fitted effect of over 55% in size; further: potency means the concentration at half of the fitted maximal effect). (In general: qHTS replaces the single test concentration by a dilution series.)
A short description of assay [4]: qHTS assay for identifying genotoxic compounds that show differential cytotoxicity against isogenic chicken DT40 cell lines with known DNA damage response pathways - Rad54/Ku70 mutant cell line (AID 743015). Further: nearly all actives have a fitted effect of over 60% in size. Further: potency means the concentration at half of the fitted maximal effect.
The nature of assay [5]: qHTS assay to identify small molecule antagonists of the androgen receptor (AR) signaling pathway - cell viability counter screen (AID 743033; further: nearly all actives have a fitted effect of over 45% in size).
Assay [6] is described as follows: qHTS assay to identify small molecule antagonists of the androgen receptor (AR) signaling pathway using the MDA cell line - cell viability counter screen (AID 743041; further: nearly all actives have a fitted effect of over 45% in size). In outline:
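Viability read by CellTiter-Fluor fluorescence in the same wells as the antagonist screen, added after 15.5 h of a 16 h, 37C exposure. Human breast carcinoma MDA-kb2 AR-luc cells, compounds co-dosed with agonist R1881.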

Assay [7] deals with Androgen receptor (Homo sapiens) (UniProt P10275). In words: qHTS assay to identify small molecule agonists of the androgen receptor (AR) signaling pathway (AID 743036; active means well fitted activation curve with a large enough effect in the signal ratio in the repeat runs, with a control signal flat, not every such curve was filed as active; the % refers to the signal ratio). In outline:
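Reporter line: GeneBLAzer AR-UAS-bla-GripTite (HEK293). Steps: plate cells, 4 h rest, add compounds, 16 h at 37C, add LiveBLAzer B/G substrate, 2 h at RT, read fluorescence.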

The target is the same in assay [8]. In words: qHTS assay to identify small molecule agonists of the androgen receptor (AR) signaling pathway using the MDA cell line (AID 743040; further: nearly all actives have a fitted effect of over 20% in size). In outline:
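Luciferase agonist assay: 16 h compound exposure at 37C without CO2 in MDA-kb2 AR-luc cells, whose MMTV promoter responds to both AR and GR. Luminescence measured after 30 min room-temperature incubation with ONE-Glo.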

The target is the same in assay [9]. In words: qHTS assay to identify small molecule antagonists of the androgen receptor (AR) signaling pathway using the MDA cell line (AID 743042; further: nearly all actives have a fitted effect of over 55% in size). In outline:
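Antagonist mode: compounds plus R1881 agonist added to MDA-kb2 AR-luc cells, incubated 16 h at 37C. Luciferase reporter luminescence quantified, with multiplexed CellTiter-Fluor readout for cell viability.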

The target is the same in assay [10]. Description: qHTS assay to identify small molecule antagonists of the androgen receptor (AR) signaling pathway (AID 743035; active means well fitted inhibition curve with a large enough effect in the signal ratio in the repeat runs, not every such curve was filed as active; the % refers to the signal ratio). In outline:
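R1881 agonist challenge of a HEK293 UAS-beta-lactamase AR reporter line in the presence of compound (16 h, 37C); signal taken as FRET fluorescence after 2 h with LiveBLAzer B/G substrate at room temperature.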

Sequence of Androgen receptor (Homo sapiens) (P10275 whole entry, looked up): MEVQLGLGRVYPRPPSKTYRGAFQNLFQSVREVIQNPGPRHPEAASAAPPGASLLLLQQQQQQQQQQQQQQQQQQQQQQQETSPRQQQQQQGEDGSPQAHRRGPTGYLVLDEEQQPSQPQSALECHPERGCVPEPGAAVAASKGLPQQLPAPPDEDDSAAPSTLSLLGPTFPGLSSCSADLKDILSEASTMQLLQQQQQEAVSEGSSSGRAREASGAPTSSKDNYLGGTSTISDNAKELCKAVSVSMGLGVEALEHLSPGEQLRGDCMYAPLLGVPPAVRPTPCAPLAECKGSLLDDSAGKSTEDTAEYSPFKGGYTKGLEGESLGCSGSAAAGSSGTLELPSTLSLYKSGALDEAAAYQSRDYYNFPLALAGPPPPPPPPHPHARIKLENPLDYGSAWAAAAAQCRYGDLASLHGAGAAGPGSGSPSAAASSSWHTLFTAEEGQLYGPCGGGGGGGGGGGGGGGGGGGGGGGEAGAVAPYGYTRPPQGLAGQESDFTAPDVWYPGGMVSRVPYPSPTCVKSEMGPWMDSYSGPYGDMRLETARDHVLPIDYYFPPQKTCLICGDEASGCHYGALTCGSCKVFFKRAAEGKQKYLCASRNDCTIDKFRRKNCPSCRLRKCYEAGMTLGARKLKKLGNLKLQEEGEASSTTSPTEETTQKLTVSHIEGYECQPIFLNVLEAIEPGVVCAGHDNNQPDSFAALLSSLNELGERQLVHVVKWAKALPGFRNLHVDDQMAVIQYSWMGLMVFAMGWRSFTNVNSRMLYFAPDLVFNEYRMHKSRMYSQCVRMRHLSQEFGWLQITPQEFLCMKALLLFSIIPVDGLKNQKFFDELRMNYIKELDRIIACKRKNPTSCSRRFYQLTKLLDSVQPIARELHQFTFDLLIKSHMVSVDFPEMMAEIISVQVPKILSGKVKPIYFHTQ

Turning to `CC(O)CN(CCCN(C)C)CCCN(C)C` (stereo unspecified), the outcome in [1] and in assay [5] was inactive. For the same compound, the Potency result in assay [2], in assay [3], in assay [4] and in assay [6] was “inactive” in each case.

`COC(=O)CCCC(=O)O`: the outcome in [1] and in [5] was inactive. In addition, the Potency entry in assay [2], in assay [3], in [4] and in assay [6] was “inactive” in each case.

With `CCN(CC)C(=O)c1ccc(O)c(OC)c1`, the result in [1] and in [5] was inactive. Besides, the Potency entry in assay [2], in assay [3], in assay [4] and in [6] was “inactive” each time.

Turning to `NC(=O)Nc1nc2ccccc2[nH]1`, the compound was called inactive in assay [1] and in assay [5]. For the same compound, the Potency entry in [2], in assay [3], in assay [4] and in assay [6] was “inactive” each time.

In the case of `C1CCCCCCCCCCC1`, the compound was called inactive in assay [1], in [5], in [7] and in [9]. Further, the Potency result in assay [2], in [3], in assay [4], in [8] and in assay [6] was “inactive” throughout.

With `C=C(C)[C@H]1CC=C(C)CC1`, the compound was classed as inactive in [1] and in [5]. Also, the Potency result in [2], in assay [3], in [4] and in assay [6] was “inactive” each time.

In the case of `CO`, the call in assay [1] and in assay [5] was inactive. Moreover, the Potency result in assay [2], in [3], in assay [4] and in [6] was “inactive” throughout.

Regarding `Nc1nc2c(ncn2CCC(CO)CO)c(=O)[nH]1`, the compound was called inactive in assay [1] and in [5]. For the same compound, the Potency in assay [2] is 3.35 µM (active); in assay [3], 5.96 µM (active); in assay [4] it was 5.96 µM (active). The Potency entry in assay [6] is “inactive”.

In the case of `Nc1cc(C(Cl)=C(Cl)Cl)c(S(N)(=O)=O)cc1S(N)(=O)=O`, the result in [1] and in assay [5] was inactive. For the same compound, the Potency entry in assay [2], in [3], in assay [4] and in assay [6] was “inactive” each time.

For the compound `CCCc1ccccc1O`, the result in assay [1] and in assay [5] was inactive. For the same compound, the Potency entry in assay [2], in [3], in [4] and in [6] was “inactive” in each case.

Regarding `C=CCOCC(O)CS(=O)(=O)O` (stereo unspecified), the compound was called inactive in assay [1] and in assay [5]. Further, the Potency result in assay [2], in [3], in assay [4] and in assay [6] was “inactive” in each case.

Regarding `OCC(CO)(CO)COCC(CO)(CO)CO`, the compound was called inactive in assay [1] and in [5]. Also, the Potency result in assay [2], in assay [3], in assay [4] and in assay [6] was “inactive” each time.

Turning to `CC(C)(O)c1ccccc1`, the result in assay [1] and in assay [5] was inactive. For the same compound, the Potency result in assay [2], in [3], in [4] and in assay [6] was “inactive” in each case.

As to `CC(=O)NC(Cc1ccccc1)C(=O)O` (stereo unspecified), the outcome in [1] and in [5] was inactive. Also, the Potency entry in [2], in [3], in assay [4] and in assay [6] was “inactive” each time.

Consider `CCCCCCC(CCCCCCCCCCC(=O)OCC(COC(C)=O)OC(C)=O)OC(C)=O` (stereo unspecified), for which the call in assay [1] and in assay [5] was inactive. Also, the Potency entry in assay [2], in assay [3], in assay [4] and in assay [6] was “inactive” each time.

As for `CCC(C(=O)NC(N)=O)c1ccccc1` (stereo unspecified), the outcome in assay [1] and in [5] was inactive. Besides, the Potency entry in [2], in [3], in assay [4] and in [6] was “inactive” each time.

On to `NC(=O)CCCCC1CCSS1` (stereo unspecified), for which the outcome in [1] and in [5] was inactive. The Potency result in [2], in assay [3], in assay [4] and in [6] was “inactive” throughout.

Consider `CC(C=O)Cc1ccc(C(C)C)cc1` (stereo unspecified), for which the call in assay [1] and in assay [5] was inactive. Moreover, the Potency result in assay [2], in assay [3], in assay [4] and in assay [6] was “inactive” throughout.

As to `NC(N)=NS(=O)(=O)c1ccc(N)cc1`, the compound was called inactive in assay [1], in assay [7] and in [9]. The Potency entry in assay [2], in assay [3], in [4], in assay [10], in [8] and in assay [6] was “inactive” throughout.

`O=C(O)CCNC(=O)c1ccc(N=Nc2ccc(O)c(C(=O)O)c2)cc1`: the call in assay [1] and in assay [5] was inactive. Moreover, the Potency entry in [2], in assay [3], in [4] and in assay [6] was “inactive” throughout.

Consider `CCCCC=O`, for which the result in assay [1] and in assay [5] was inactive. Moreover, the Potency result in assay [2], in assay [3], in assay [4] and in [6] was “inactive” in each case.

On to `CC(C)(O)Cc1ccccc1`, for which the outcome in assay [1] and in assay [5] was inactive. Further, the Potency result in [2], in [3], in assay [4] and in assay [6] was “inactive” throughout.

In the case of `OC1OC[C@@H](O)[C@H](O)[C@H]1O` (stereo partly specified), the outcome in [1] and in [5] was inactive. In addition, the Potency entry in assay [2], in [3], in [4] and in assay [6] was “inactive” throughout.

Consider `CCO[Si](C)(OCC)OCC`, for which the result in [1] and in assay [5] was inactive. In addition, the Potency entry in assay [2], in assay [3], in [4] and in [6] was “inactive” each time.

Regarding `C=CC(=O)OCCCCCC`, the compound was called inactive in assay [1] and in assay [5]. The Potency result in [2], in [3], in assay [4] and in [6] was “inactive” in each case.

For the compound `CC1=CC(=O)CCC1`, the compound was called inactive in assay [1] and in assay [5]. For the same compound, the Potency result in assay [2], in assay [3], in [4] and in assay [6] was “inactive” throughout.

As to `OCC(O)[C@@H](O)[C@H](O)[C@H](O)CO[C@H]1O[C@H](CO)[C@@H](O)[C@H](O)[C@H]1O` (stereo partly specified), the compound was called inactive in assay [1] and in assay [5]. The Potency result in [2], in assay [3], in assay [4] and in assay [6] was “inactive” each time.

With `CCCC=O`, the outcome in assay [1] and in [5] was inactive. The Potency result in assay [2], in assay [3], in assay [4] and in assay [6] was “inactive” each time.

Take `COc1cc(C(=O)N2CCOCC2)cc(OC)c1OC`: the compound was called inactive in assay [1] and in assay [5]. Further, the Potency entry in [2], in assay [3], in [4] and in assay [6] was “inactive” each time.

With `Cc1c(C)n(CCN(C)C)c2ccc(C(=O)OCCN(C)C)cc12`, the result in assay [1] and in [5] was inactive. The Potency in assay [2] is 11.9 µM (active); in [3], 7.5 µM (active); in assay [4] it was 13.3 µM (active). Besides, in [6], the Potency result was “inactive”.
